Reference: PubChem BioAssay
The source made the active and inactive calls. Unless noted, the rule behind the calls is not given here.

Key:
[1] = HepG2 liver cancer cell viability effects, profiling panel, resazurin fluorescence, 24 h, PK04 Diversity Set (AID 1172); settings: higher = more signal
[2] = basal S. cerevisiae growth modulation, no modifier, primary screen, OD600, strain BY4716, 24 h, basal condition (AID 1173); settings: OD600, 24 h, higher = more signal, called active from +8 up or from −8 down
[3] = MM1S myeloma cell viability, profiling panel, resazurin fluorescence, basal, 24 h, PK04 Diversity Set (AID 1174); settings: higher = more signal, called active from +8 up or from −8 down;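 note: MM1S multiple myeloma cell line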
[4] = molecular target: Dihydroorotate dehydrogenase (quinone), mitochondrial (Plasmodium falciparum (isolate 3D7)) (UniProt Q08210); experiment: PfDHODH enzyme inhibitors, primary screen, biochemical, C-terminal His tag, absorbance 600 nm (AID 1175); settings: DCIP absorbance 600 nm, higher = more signal, called active from +8 up or from −8 down;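 note: recombinant parasite enzyme with a five histidine tag at its C terminus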
[5] = P. aeruginosa biofilm formation inhibitors, primary screen, strain PAO1, LB-PBS medium, absorbance 600 nm (AID 1176); settings: P. aeruginosa PAO1 growth/biofilm, A600, 12 h; higher = more signal
[6] = S. cerevisiae RM11-1a growth modifiers, primary screen, strain RM11-1a, OD600, basal, 24 h (AID 1177); settings: OD600, 24 h, higher = more signal, called active from +8 up or from −8 down;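 note: cultures grown under basal conditions with no added stressor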
[7] = E. coli acrAB mutant growth effects, primary screen, E. coli filamentation inducers, strain DRC39, OD650, 24 h (AID 1178); settings: higher = more signal, called active from +8 up or from −8 down;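 note: growth measured as culture turbidity by optical density at 650 nm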
[8] = E. coli acrAB mutant growth effects, primary screen, E. coli filamentation inducers, strain DRC39, OD650, 48 h (AID 1179);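 note: screen aims at cell division blockers that make cells filament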; settings: E. coli DRC39 delta-acrAB growth, higher = more signal, called active from +8 up or from −8 down
[9] = RPMI8226 myeloma cell viability, profiling panel, resazurin fluorescence, basal, 24 h, PK04 Diversity Set (AID 1180); settings: higher = more signal;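 note: RPMI8826 multiple myeloma cell line at 5000 cells per well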
[10] = molecular target: E3 ubiquitin-protein ligase XIAP (Homo sapiens) (UniProt P98170); experiment: XIAP binders, primary screen, biophysical, small-molecule microarray, fluorescence 635 nm (AID 1181); settings: small-molecule microarray binding, higher = more signal;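 note: score merges 667 nm emission and signal to noise over triplicate slides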
[11] = test system: XIP peptide (Xip251-270) binding; experiment: small-molecule binders of XIP peptide, primary screen, biochemical, small-molecule microarray, fluorescence 635/667 nm, 0.1 µg/mL protein (AID 1182); settings: fluorescent protein binding, 635 nm, higher = more signal, called active from +8 up or from −8 down
XIP peptide (Xip251-270) = experiment: small-molecule binders of XIP peptide, primary screen, biochemical, small-molecule microarray, fluorescence 635/667 nm, 0.5 µg/mL protein (AID 1183); settings: small-molecule microarray binding, fluorescence 635 nm; higher = more signal
[12] = Plasmodium falciparum growth inhibition, primary screen, strain 3D7, DAPI fluorescence, 100 nL (AID 1184);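 note: parasites grown inside human red blood cells in medium with human serum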; settings: P. falciparum 3D7 growth, 3 d, higher = more signal
[13] = molecular target: Homeobox protein Hox-A13 (Mus musculus) (UniProt Q62424); experiment: inhibitors of HoxA13-DNA binding, primary screen, biochemical, fluorescence polarization, labeled oligonucleotide (AID 1185); settings: 15 min, higher = more signal, called active from +8 up or from −8 down
[14] = inhibitors of hydroxyurea-induced Chk1 phosphorylation, primary screen, imaging, HeLa, phospho-Chk1 antibody, percent positive cells (AID 1186); settings: hydroxyurea-induced phospho-Chk1 immunofluorescence imaging, higher = more signal
[15] = inhibitors of hydroxyurea-induced Chk1 phosphorylation, primary screen, imaging, HeLa, phospho-Chk1 nuclear intensity (AID 1187); settings: hydroxyurea-induced phospho-Chk1 immunofluorescence imaging, higher = more signal

Sequence of Dihydroorotate dehydrogenase (quinone), mitochondrial (Plasmodium falciparum (isolate 3D7)) (Q08210 whole entry, looked up): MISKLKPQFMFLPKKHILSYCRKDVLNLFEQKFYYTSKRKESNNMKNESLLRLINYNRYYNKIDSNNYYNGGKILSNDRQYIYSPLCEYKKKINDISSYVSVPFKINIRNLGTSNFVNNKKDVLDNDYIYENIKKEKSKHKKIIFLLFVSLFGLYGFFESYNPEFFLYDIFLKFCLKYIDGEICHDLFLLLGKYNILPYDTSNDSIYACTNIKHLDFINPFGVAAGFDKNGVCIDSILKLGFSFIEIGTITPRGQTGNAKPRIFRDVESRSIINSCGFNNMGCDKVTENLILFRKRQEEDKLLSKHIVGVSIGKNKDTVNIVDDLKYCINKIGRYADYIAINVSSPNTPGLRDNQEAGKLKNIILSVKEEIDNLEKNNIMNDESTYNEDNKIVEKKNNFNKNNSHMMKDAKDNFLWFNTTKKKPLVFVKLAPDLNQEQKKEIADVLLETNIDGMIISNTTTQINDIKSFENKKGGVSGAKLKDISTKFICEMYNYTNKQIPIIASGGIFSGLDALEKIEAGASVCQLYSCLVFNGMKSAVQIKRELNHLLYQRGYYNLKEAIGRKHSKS
Sequence of Homeobox protein Hox-A13 (Mus musculus) (Q62424 whole entry, looked up): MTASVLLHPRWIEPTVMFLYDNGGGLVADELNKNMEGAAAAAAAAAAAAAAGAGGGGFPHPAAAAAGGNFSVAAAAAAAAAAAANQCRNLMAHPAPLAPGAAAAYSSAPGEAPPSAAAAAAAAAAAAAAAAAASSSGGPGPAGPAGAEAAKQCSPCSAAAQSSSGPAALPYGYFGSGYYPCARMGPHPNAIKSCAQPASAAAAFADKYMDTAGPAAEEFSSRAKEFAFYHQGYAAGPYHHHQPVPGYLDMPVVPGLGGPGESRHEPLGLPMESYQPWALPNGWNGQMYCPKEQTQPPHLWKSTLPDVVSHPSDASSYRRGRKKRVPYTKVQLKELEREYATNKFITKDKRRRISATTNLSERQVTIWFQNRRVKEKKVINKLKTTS
Sequence of E3 ubiquitin-protein ligase XIAP (Homo sapiens) (P98170 whole entry, looked up): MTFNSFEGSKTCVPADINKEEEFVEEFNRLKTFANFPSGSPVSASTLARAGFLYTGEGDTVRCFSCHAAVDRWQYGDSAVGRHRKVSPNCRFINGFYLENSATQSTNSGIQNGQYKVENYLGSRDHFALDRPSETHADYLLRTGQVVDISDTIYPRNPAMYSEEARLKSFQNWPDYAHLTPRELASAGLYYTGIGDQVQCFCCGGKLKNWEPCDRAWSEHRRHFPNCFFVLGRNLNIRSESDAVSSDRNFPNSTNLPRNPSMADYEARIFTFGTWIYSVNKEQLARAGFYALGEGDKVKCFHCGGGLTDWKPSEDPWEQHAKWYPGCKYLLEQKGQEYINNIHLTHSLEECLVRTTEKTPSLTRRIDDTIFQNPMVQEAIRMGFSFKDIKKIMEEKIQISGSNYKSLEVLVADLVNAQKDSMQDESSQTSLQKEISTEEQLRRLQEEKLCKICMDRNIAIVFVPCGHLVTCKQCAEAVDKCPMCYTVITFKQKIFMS

Compound: O=C(NCC(F)(F)F)[C@@H]1c2ccccc2C(=O)N(CC23CC4CC(CC(C4)C2)C3)[C@H]1c1ccc(CO)cc1
- z-score [1]: 0.26
- z-score [2]: -2.11 (inactive)
- z-score [3]: -1.04 (inactive)
- composite z-score [4]: -2.32 (inactive)
- z-score [5]: 1.43 (inactive)
- z-score [6]: -2.97 (inactive)
- z-score [7]: 1.05 (inactive)
- z-score [8]: 0.823 (inactive)
- z-score [9]: 0.582
- composite z-score [10]: 0.341
- composite z-score [11]: 0.35 (inactive)
- composite z-score (XIP peptide (Xip251-270)): 0.586
- z-score [12]: -2.24
- z-score [13]: -4.02 (inactive)
- z-score [14]: -0.254 (inactive)
- z-score [15]: -0.371 (inactive)

Compound: COC(=O)C(CC#Cc1ccc2c(c1)[C@]1(C(=O)N2)[C@H](c2ccc(O)cc2)N2[C@H](c3ccccc3)[C@H](c3ccccc3)OC(=O)[C@H]2[C@@H]1C(=O)N1CCc2cc(OC)c(OC)cc2C1)C(=O)OC
- z-score [1]: 0.445
- z-score [2]: 0.954 (inactive)
- z-score [3]: -0.938 (inactive)
- composite z-score [4]: -11.2 (active)
- z-score [5]: 0.573 (inactive)
- z-score [6]: 1.58 (inactive)
- z-score [7]: -0.158 (inactive)
- z-score [8]: -0.627 (inactive)
- z-score [9]: -4.12
- composite z-score [10]: -0.117
- composite z-score [11]: 1.78 (inactive)
- composite z-score (XIP peptide (Xip251-270)): 0.779
- z-score [12]: -2.02
- z-score [13]: -2.32 (inactive)
- z-score [14]: 0.323 (inactive)
- z-score [15]: 0.0329 (inactive)

Compound: C=CCC(OC(C)=O)[C@@H]1[C@@H](N(Cc2cccc3ccccc23)C(=O)c2ccc(C)cc2)c2cc(OCCCO)ccc2N1C(=O)c1ccc2ccccc2n1 (some centres not stated)
- z-score [1]: 0.374
- z-score [2]: -1.13 (inactive)
- z-score [3]: 0.36 (inactive)
- composite z-score [4]: -1.35 (inactive)
- z-score [5]: -0.877 (inactive)
- z-score [6]: -1.88 (inactive)
- z-score [7]: 0.257 (inactive)
- z-score [8]: 0.91 (inactive)
- z-score [9]: 0.78
- composite z-score [10]: -0.0535
- composite z-score [11]: 0.655 (inactive)
- composite z-score (XIP peptide (Xip251-270)): -0.165
- z-score [12]: -0.344
- z-score [13]: -0.702 (inactive)
- z-score [14]: -0.39 (inactive)
- z-score [15]: -0.404 (inactive)

Compound: COc1ccc(C(O)C2C=CC3C(=O)N(C)C(=O)C3N2Nc2ccc([N+](=O)[O-])cc2[N+](=O)[O-])cc1OCc1ccccc1 (configuration not stated)
- z-score [1]: -0.448
- z-score [2]: 0.944 (inactive)
- z-score [3]: -1.27 (inactive)
- composite z-score [4]: 0.37 (inactive)
- z-score [5]: -0.0067 (inactive)
- z-score [6]: 0.371 (inactive)
- z-score [7]: -0.98 (inactive)
- z-score [8]: -0.383 (inactive)
- z-score [9]: -1.39
- composite z-score [10]: 0.165
- composite z-score [11]: -0.237 (inactive)
- composite z-score (XIP peptide (Xip251-270)): 0.753
- z-score [12]: 0.664
- z-score [13]: -2.98 (inactive)
- z-score [14]: 0.47 (inactive)
- z-score [15]: 0.219 (inactive)

Compound: COc1ccc(C#Cc2ccc3c(c2)[C@]2(C(=O)N3)[C@H](c3ccc(OCCO)cc3)N3[C@H](c4ccccc4)[C@H](c4ccccc4)OC(=O)[C@H]3[C@@H]2C(=O)O)cc1
- z-score [1]: 1.24
- z-score [2]: 1.85 (inactive)
- z-score [3]: -0.103 (inactive)
- composite z-score [4]: -12.9 (active)
- z-score [5]: 2.25 (inactive)
- z-score [6]: 1.73 (inactive)
- z-score [7]: 1.22 (inactive)
- z-score [8]: 0.0805 (inactive)
- z-score [9]: 0.149
- composite z-score [10]: 0.158
- composite z-score [11]: -0.436 (inactive)
- composite z-score (XIP peptide (Xip251-270)): 0.327
- z-score [12]: -1.31
- z-score [13]: -5.36 (inactive)
- z-score [14]: 0.36 (inactive)
- z-score [15]: 0.273 (inactive)

Compound: CC(C)c1ccc(NN2C(C(O)C(C)C)C=CC3C(=O)N(c4ccccc4)C(=O)C32)cc1 (configuration not stated)
- z-score [1]: -1.65
- z-score [2]: -0.619 (inactive)
- z-score [3]: -0.331 (inactive)
- composite z-score [4]: 0.974 (inactive)
- z-score [5]: 0.711 (inactive)
- z-score [6]: 1.57 (inactive)
- z-score [7]: 0.0582 (inactive)
- z-score [8]: -0.303 (inactive)
- z-score [9]: 0.0438
- composite z-score [10]: 0.132
- composite z-score [11]: 1.49 (inactive)
- composite z-score (XIP peptide (Xip251-270)): 0.778
- z-score [12]: -0.63
- z-score [13]: -1.26 (inactive)
- z-score [14]: -0.172 (inactive)
- z-score [15]: -0.0386 (inactive)

Compound: CCCCN1CC=CC23O[C@@H]4/C=C\CCC(C)OC(=O)C4[C@H]2C(=O)N(C(C)CO)[C@@H]3C1=O (some centres not stated)
- z-score [1]: 0.0172
- z-score [2]: -0.0298 (inactive)
- z-score [3]: -0.289 (inactive)
- composite z-score [4]: -0.216 (inactive)
- z-score [5]: 0.301 (inactive)
- z-score [6]: 0.549 (inactive)
- z-score [7]: 0.659 (inactive)
- z-score [8]: 0.606 (inactive)
- z-score [9]: -0.175
- composite z-score [10]: 0.0785
- composite z-score [11]: 1.02 (inactive)
- composite z-score (XIP peptide (Xip251-270)): -0.369
- z-score [12]: 0.105
- z-score [13]: -5.78 (inactive)
- z-score [14]: 0.479 (inactive)
- z-score [15]: 0.632 (inactive)
